Values joined by “and” are separate entries in the source; they are usually repeats but may differ in a detail not shown here. Identical values can stand only once. The panel holds about 83,000 compounds, 20% with a hit somewhere; the sample as a whole holds those more often.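 Testing used 96-well plates and a 48-hour single-concentration exposure. Example: -40 means 40% of the starting cells died.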 Active and inactive are the calls of the source. Rule for the calls: active = growth percent below 10; inactive = the rest.
Tested on: HT29 colon
Assay: NCI-60 one-dose screen, 48 h (100 = growth as untreated, 0 = no growth, -100 = all killed)
Details: 10 µM unless noted

Row | Compound | growth
1 | [Cu+].[NH-][C@H]1C[N-]C(=O)[C@H]([C@H]2CCN=C(N)N2)[N-]C(=O)/C(=C\NC(N)=O)[N-]C(=O)[C@H](CNC(=O)C[C@@H](N)CCCN)[N-]C(=O)[C@H](CO)[N-]C1=O | 104% (inactive)
2 | S=c1nc(CS)[nH]c2ccccc12 | 101% (inactive)
3 | Cc1oc2c(Cc3ccc(NC(=O)c4ccc(Cl)cc4)cc3)ncnc2c1C(=O)NO | 89.6% (inactive)
4 | COc1ccc2c(c1)CCNC21C(=O)Nc2c(Br)cc(Br)cc21 (stereo not given) | 104% (inactive)
5 | COC(=O)c1nc(-c2ccccc2)oc1S(=O)(=O)N(C)CCO | 35.7% (inactive)
6 | [2H]C([2H])([2H])Oc1cccc(/C=C/C(=O)/C=C(/C=C/c2cccc(OC([2H])([2H])[2H])c2OC([2H])([2H])[2H])OB(F)F)c1OC([2H])([2H])[2H] | 86.3% (inactive)
7 | N#Cc1ccccc1OCC(=O)Nc1nc2c(s1)COc1ccccc1-2 | 104% (inactive)
8 | COc1cc(/C=C2/C=C(c3ccc(C(C)(C)C)cc3)N(CCc3ccc(S(N)(=O)=O)cc3)C2=O)cc(OC)c1OC | 8.93% (active)
9 | Nc1n[nH]c2cccc(C#Cc3cccc(NC(=O)c4ccc(N5CCOCC5)c(C(F)(F)F)c4)c3)c12 | 3.29% (active)
10 | Cc1nn(-c2nc(-c3cc4ccccc4oc3=O)cs2)c(C)c1N=Nc1ccccc1 | 103% (inactive)
11 | Cc1nnc(NS(=O)(=O)c2ccc(N=Nc3ccc(N)nc3N)cc2)s1 | 108% (inactive) and 104% (inactive)
12 | COc1ccc(-c2csc(NC(=O)CN3CCN(CCO)CC3)n2)cc1NS(=O)(=O)c1cccc2c(N(C)C)cccc12 | 20.1% (inactive)
13 | C=C(c1ccc(C(=O)O)cc1)c1cc2c(cc1C)C(C)(C)CCC2(C)C | 93.2% (inactive) and 62.7% (inactive)
14 | O=[N+]([O-])c1cc(C(F)(F)F)ccc1Sc1ccc(C(F)(F)F)cc1[N+](=O)[O-] | 18.5% (inactive)
15 | COc1ccc2c(O)c(/C=C3\N=Nc4nc(C)ccc43)oc2c1CC1CCNCC1 | 31.6% (inactive)
16 | Cc1ccc(Nc2nc(-c3cc(O)c(C)c(C)c3O)cs2)cc1 | 112% (inactive)
17 | COc1cc(N=Nc2ccc(O)c3ncccc23)c2ncccc2c1 | 44.5% (inactive)
18 | CCCCCCCC/C=C\CCCCCCCCOc1ccccc1CC(=O)NCC[N+]1(C)CCOCC1 | 44.9% (inactive)
19 | Nc1ccc(S(=O)(=O)c2ccc(N)cc2)cc1 | 106% (inactive) and 98.1% (inactive)
20 | C[C@]12CCc3c(ccc4cc(O)ccc34)[C@@H]1C[C@H](O)[C@@H]2O | 102% (inactive)
21 | COc1ccc(C(c2cc(OC)c(OC)c(OC)c2)n2ccnc2)cc1O (stereo not given) | 5.94% (active)
22 | CN(C)CCCn1c2c(c3ccc(N4CCNCC4)cc3c1=O)C(=O)c1ccccc1-2 | -52.4% (active)
23 | Clc1ccc(Nc2nc(Nc3ccc(Cl)cc3)nc(Nc3ccc(-c4cc(-c5cccc(Cl)c5)on4)cc3)n2)cc1 | 105% (inactive)
24 | N#Cc1ccccc1-c1ccc(Cn2c(-c3cscn3)nc3c(Cl)cccc32)cc1 | 71% (inactive)
25 | O=C(NNc1ccccc1)c1ccccc1 | 85.5% (inactive) and 84.8% (inactive)
26 | CCOc1ccc(N2C(N)=NC(N)=NC2(C)C)cc1 | 2.75% (active) and 87.4% (inactive)
27 | O=C1c2cc3c(cc2-c2c1c1ccc(Cl)cc1c(=O)n2CCCn1ccnc1)OCO3 | -62.9% (active)

Tested on: SNB-75 CNS
Assay: as above
Details: 10 µM unless noted

Row | Compound | growth
28 | Cc1ccc(C(=O)Nc2ccc(CN3CCN(C)CC3)c(C(F)(F)F)c2)cc1C#Cc1cnc(N)cc1C#N | -81.1% (active)
29 | COc1cc(/C=C(/c2ccccc2)[N+](=O)[O-])c(OC)c2c1OCO2 | -92.6% (active)
30 | C[C@@H]1CC[C@@H]2[C@@H]1[C@H](OC(=O)/C=C/c1ccccc1)[C@]1(c3ccccc3)C[C@@H](NC(=O)CO)[C@@]2(C)O1 | 88% (inactive)
31 | Nc1ccc(-c2nc3ccc4[nH]ncc4c3c3c2CCCC3)cc1F | 19.3% (inactive)
32 | C=C1CCC2C3(C)COC(c4ccc(NC(C)=O)cc4)OC3CCC2(C)C1C/C=C1/C(=O)OCC1O (stereo not given) | 63.9% (inactive)
33 | Cc1c(C(C)(C)O)cn2ncnc(Oc3ccc(NC(=O)Nc4ccc(Cl)c(C(F)(F)F)c4)cc3)c12 | 33.8% (inactive)
34 | Cc1ccccc1SSc1ccccc1C | 123% (inactive)
35 | O=C(CC1(O)C(=O)Nc2ccc(Br)cc21)c1ccc(Cl)cc1 (stereo not given) | 81.8% (inactive)
36 | O/N=C(/c1ccccc1)c1ccc2c3c(cccc13)CC2 | 74.8% (inactive) and 58.4% (inactive)
37 | Cc1ccc(/C=C2\COc3ccc(O)c(O)c3C2=O)cc1 | 13.5% (inactive)
38 | CC1(Cc2ccccc2)CC2=C(C(=O)O1)C(c1ccccc1)NC(=O)N2 (stereo not given) | 79.3% (inactive)
39 | [Cu+].[NH-][C@H]1C[N-]C(=O)[C@H]([C@H]2CCN=C(N)N2)[N-]C(=O)/C(=C\NC(N)=O)[N-]C(=O)[C@H](CNC(=O)C[C@@H](N)CCCN)[N-]C(=O)[C@H](CO)[N-]C1=O | 88.2% (inactive)
40 | S=c1nc(CS)[nH]c2ccccc12 | 86.7% (inactive)
41 | Cc1oc2c(Cc3ccc(NC(=O)c4ccc(Cl)cc4)cc3)ncnc2c1C(=O)NO | 106% (inactive)
42 | COc1ccc2c(c1)CCNC21C(=O)Nc2c(Br)cc(Br)cc21 (stereo not given) | 70.6% (inactive)
43 | COC(=O)c1nc(-c2ccccc2)oc1S(=O)(=O)N(C)CCO | 95.5% (inactive)
44 | [2H]C([2H])([2H])Oc1cccc(/C=C/C(=O)/C=C(/C=C/c2cccc(OC([2H])([2H])[2H])c2OC([2H])([2H])[2H])OB(F)F)c1OC([2H])([2H])[2H] | 55.2% (inactive)
45 | N#Cc1ccccc1OCC(=O)Nc1nc2c(s1)COc1ccccc1-2 | 82.7% (inactive)
46 | COc1cc(/C=C2/C=C(c3ccc(C(C)(C)C)cc3)N(CCc3ccc(S(N)(=O)=O)cc3)C2=O)cc(OC)c1OC | 65.9% (inactive)

Row | Compound | growth
47 | Nc1n[nH]c2cccc(C#Cc3cccc(NC(=O)c4ccc(N5CCOCC5)c(C(F)(F)F)c4)c3)c12 | -25.6% (active)
48 | Cc1nn(-c2nc(-c3cc4ccccc4oc3=O)cs2)c(C)c1N=Nc1ccccc1 | 89.4% (inactive)
49 | Cc1nnc(NS(=O)(=O)c2ccc(N=Nc3ccc(N)nc3N)cc2)s1 | 92% (inactive) and 89.6% (inactive)
50 | COc1ccc(-c2csc(NC(=O)CN3CCN(CCO)CC3)n2)cc1NS(=O)(=O)c1cccc2c(N(C)C)cccc12 | 78.2% (inactive)
51 | C=C(c1ccc(C(=O)O)cc1)c1cc2c(cc1C)C(C)(C)CCC2(C)C | 94.9% (inactive) and 82.7% (inactive)
52 | O=[N+]([O-])c1cc(C(F)(F)F)ccc1Sc1ccc(C(F)(F)F)cc1[N+](=O)[O-] | 86% (inactive)
53 | COc1ccc2c(O)c(/C=C3\N=Nc4nc(C)ccc43)oc2c1CC1CCNCC1 | 25.2% (inactive)
54 | Cc1ccc(Nc2nc(-c3cc(O)c(C)c(C)c3O)cs2)cc1 | 102% (inactive)
55 | COc1cc(N=Nc2ccc(O)c3ncccc23)c2ncccc2c1 | 41.9% (inactive)
56 | CCCCCCCC/C=C\CCCCCCCCOc1ccccc1CC(=O)NCC[N+]1(C)CCOCC1 | 47.7% (inactive)
57 | Nc1ccc(S(=O)(=O)c2ccc(N)cc2)cc1 | 87.8% (inactive)
58 | C[C@]12CCc3c(ccc4cc(O)ccc34)[C@@H]1C[C@H](O)[C@@H]2O | 116% (inactive)
59 | COc1ccc(C(c2cc(OC)c(OC)c(OC)c2)n2ccnc2)cc1O (stereo not given) | 56.7% (inactive)
60 | CN(C)CCCn1c2c(c3ccc(N4CCNCC4)cc3c1=O)C(=O)c1ccccc1-2 | 22.3% (inactive)
61 | Clc1ccc(Nc2nc(Nc3ccc(Cl)cc3)nc(Nc3ccc(-c4cc(-c5cccc(Cl)c5)on4)cc3)n2)cc1 | 99.4% (inactive)
62 | N#Cc1ccccc1-c1ccc(Cn2c(-c3cscn3)nc3c(Cl)cccc32)cc1 | 78% (inactive)
63 | O=C(NNc1ccccc1)c1ccccc1 | 70.6% (inactive) and 87.6% (inactive)
64 | CCOc1ccc(N2C(N)=NC(N)=NC2(C)C)cc1 | -3.85% (active) and 82.7% (inactive)
65 | O=C1c2cc3c(cc2-c2c1c1ccc(Cl)cc1c(=O)n2CCCn1ccnc1)OCO3 | 0.456% (active)

— PubChem BioAssay (NCI)
